Only some compounds are listed: those with a hit (about 12% of all), similar ones and a draw of the others.
SARS PLP yeast: inhibitors of SARS-CoV papain-like protease in yeast | S. cerevisiae expressing SARS-CoV PLpro, growth rescue | Potency, µM (top dose mostly 32.9 µM), usual class: activators | actives 0.19% (n = 330,000) | AID 485353; also: nearly all actives have a fitted effect of over 55% in size
Shiga inhibitor: blocks Shiga toxin action in Vero cells; inhibition, % at 38.7 µM; Vero cells, Shiga toxin protein synthesis inhibition reporter; actives 9.2% (n = 290,000); in the data active = inhibition mostly above about 28%, no sharp cut-off; inactive = mostly below about 43%
NS1 inh: blocks influenza NS1 protein function; Potency, µM (top dose mostly 46.1 µM); actives 0.4% (n = 270,000); AID 2326; also: actives are rising curves; nearly all actives have a fitted effect of over 50% in size
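Growth recovery, yeast-based: influenza A NS1 expressed in S. cerevisiae causes slow growth, and suppressors are detected by OD600. The parent strain without NS1 is used as positive control.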
CHX counter: counter-screen hit for Shiga toxin inhibitors, cycloheximide; cell reporter, cycloheximide protein synthesis inhibition counterscreen; max response, %; actives 12% (n = 300,000); AID 2314; in the data active = max response mostly above about 13%, no sharp cut-off; inactive = mostly below about 14%; also: read at 38.3 µM for the half of the compounds with a filed dose
Large screens that a line does not name were inactive. Unless noted, calls follow the shape of the full dose curve.

CC(=O)Nc1nc2ncc(C=O)nc2c(=O)[nH]1	none (no result: SARS PLP yeast, Shiga inhibitor, CHX counter)
COc1ccc(NC(=O)Nc2ccc3c(c2)OCO3)c(C)c1	Shiga inhibitor 82, CHX counter 66
CCN(CC(=O)NCc1cccs1)S(=O)(=O)c1c(F)cccc1F	none (no result: Shiga inhibitor, NS1 inh, CHX counter)
Cc1ccc(O)c(C=Nc2cc(C)ccc2O)c1	CHX counter 14.9
CCN(CC(=O)Nc1ccccc1C(F)(F)F)C(=O)C1CSC2(C)CCC(=O)N12 (stereo not drawn)	none (no result: Shiga inhibitor, NS1 inh, CHX counter)
Cc1nn(C)c(C)c1CNC(=O)Nc1cccc(Cl)c1	Shiga inhibitor 114, CHX counter 57 (no result: NS1 inh)
O=c1c2cccc3c(N4CCOCC4)ccc(c32)c2nc3ccccc3n12	Shiga inhibitor 73, CHX counter 29
COc1cccc(NC(=O)COc2ccccc2C(N)=O)c1	Shiga inhibitor 60, CHX counter 40
CC(=O)Cn1nnc2sc3c(c2c1=O)CCC(C(C)(C)C)C3 (stereo not drawn)	Shiga inhibitor 88.0, CHX counter 66.4 (no result: NS1 inh)
CCNC(=O)NC(=O)COC(=O)c1cccc(S(=O)(=O)N2CC3(C)CC2CC(C)(C)C3)c1 (stereo not drawn)	none (no result: Shiga inhibitor, NS1 inh, CHX counter)
CCCCC(=O)Nc1ccc(C(=O)c2ccccc2)cc1	Shiga inhibitor 49.4, CHX counter 35.4
Nc1nc(CSc2ccccc2)nc(N2CCCCC2)n1	Shiga inhibitor 138, CHX counter 51 (no result: NS1 inh)
CCNC(=S)N/N=C(\C)c1cccc([N+](=O)[O-])c1	SARS PLP yeast inconclusive
O=C(CCn1nnc2ccccc21)OCC(=O)c1ccc(F)cc1	none
COc1ccc(/C=C/C(=O)c2ccccc2O)cc1CN1CCOCC1	none
O=C(NCCOc1ccccc1Cl)C(=O)NCCOc1ccccc1Cl	none (no result: NS1 inh)
C/C(=N\NC(N)=S)c1ccc2c(c1)OCCO2	Shiga inhibitor 43, CHX counter 26
Nn1c(SCC(=O)Nc2ccc(F)cc2F)nnc1C1CCCCC1	Shiga inhibitor 55.3, CHX counter 41.9
NS(=O)(=O)c1ccc(CCNC(=O)C2CCN(c3ncnc4c3nc3n4CCCCC3)CC2)cc1	none
O=C(N/N=C\c1cn[nH]c1-c1ccc(Cl)cc1)c1cccs1	Shiga inhibitor 81, CHX counter 36
O=C(c1cc2ccccc2[nH]1)N(Cc1cccnc1)CC1CCCN(C2CCCCC2)C1 (stereo not drawn)	CHX counter 15
C=CCNC(=O)Nc1ccc(OCC)cc1	CHX counter 12
O=C(Nc1ccc(Cl)c(NC(=O)c2cccs2)c1)c1ccco1	none
COc1ccc2nc(NC(=O)c3ccc(NS(=O)(=O)c4cccs4)cc3)sc2c1	CHX counter 35
Cn1nnc2cc(C(=O)Nc3ccccc3F)ccc21	Shiga inhibitor 55, CHX counter 31
Nc1nonc1-c1nc2ccccc2n1CC(=O)O	none
CCO/C=C1\C(=O)N(c2ccccc2)C(=O)c2ccccc21	Shiga inhibitor 69, CHX counter 40
CN(C)S(=O)(=O)N1CCC(Oc2cccc(C(=O)NC3CCOC3)c2)CC1 (stereo not drawn)	CHX counter 15
CN(CC(=O)Nc1cccc2c1CCCC2)S(=O)(=O)c1ccccc1	none
NCCCC[C@H](NC(=O)[C@@H]1CCCN1C(=O)[C@H](CO)NC(=O)[C@H](CC(=O)O)NC(=O)CNC(=O)[C@H](CCCN=C(N)N)NC(=O)CN)C(=O)O	none (no result: SARS PLP yeast, NS1 inh)
COc1cccc(N2CCN(S(=O)(=O)c3cc4c(cc3C)N(C)CCO4)CC2)c1	NS1 inh inconclusive
Cc1cccc(-c2cc3nc4c(c(N5CCC6(CC5)OCCO6)n3n2)CCCC4)c1	none (no result: SARS PLP yeast, Shiga inhibitor, CHX counter)
COc1ccc(-c2nn(-c3ccccc3)cc2/C=N/N2C(=O)CSC2=S)cc1	CHX counter 28.9
COCCNC(=O)c1noc2c1CCc1cc(OC)ccc1-2	CHX counter 35
CCOCCCN(C(=O)c1snc(C(N)=O)c1N)C(C(=O)NC1CCCC1)c1ccc(OC)cc1 (stereo not drawn)	none
CCC(=O)NC(=S)Nc1ccc(NC(=O)c2ccco2)c(OC)c1	Shiga inhibitor active
O=C1C(C=NCCN2CCOCC2)=C(O)c2ccccc21	Shiga inhibitor 83.9, CHX counter 47.2
COc1ccc(OCc2cc(C(=O)N[C@H]3CCCCNC3=O)no2)c(Cl)c1	Shiga inhibitor 58, CHX counter 49
CCCCOc1ccc(C(=O)Nc2ccncc2)cc1	Shiga inhibitor 94.5, CHX counter 25.9
O=C(O)Cc1c(-c2ccccc2Cl)c2cc(Br)ccc2[nH]c1=O	none
COCCNC(=O)CN1N=C(c2ccc(OC)cc2)CCC1=O	none
CCCCc1nc2cc(C(=O)N(C)C3CCOCC3)ccc2o1	Shiga inhibitor 116, CHX counter 68
O=C(COc1ccc(Cl)cc1Cl)NC(=O)c1ccccc1	SARS PLP yeast inconclusive
CNC(=S)NNC(=O)c1ccc2c(c1)OCO2	Shiga inhibitor 52
CC(=O)Cn1nnc(-c2ccc(C(F)(F)F)cc2)n1	Shiga inhibitor 61, CHX counter 27
COc1ccc(NC(=S)NC(=NS(=O)(=O)c2ccc(Cl)cc2)c2ccccc2)cc1	none (no result: Shiga inhibitor, NS1 inh, CHX counter)
COc1ccc(-c2c(C)nn3c(Cl)c(C)c(C)nc23)cc1	none
O=C(Nc1cccc(F)c1)c1ccc2ncsc2c1	Shiga inhibitor 105, CHX counter 49
CCOc1ccccc1CNC(=O)c1ccc(NC(=O)C2=C(C)OCCS2)cc1	none
O=C(Nc1cnn(Cc2c(Cl)cccc2Cl)c1)c1ccc([N+](=O)[O-])cc1	Shiga inhibitor 87, CHX counter 53
CCOc1cc(/C=N/NC(=O)c2cccs2)ccc1OC(=O)N1CCOCC1	Shiga inhibitor 109, CHX counter 45
C=CCSc1nnc(-c2ccc([N+](=O)[O-])cc2)o1	CHX counter 19
COc1ccc(Nc2nc(N)nc(CSC(=S)N3CCOCC3)n2)cc1	Shiga inhibitor 67, CHX counter 39
O=C(NC(=S)NCc1ccccc1)c1cccc([N+](=O)[O-])c1	none
COc1ccccc1/C=C/C(=O)NNC(=O)c1cccs1	Shiga inhibitor 71, CHX counter 26 (no result: NS1 inh)
N#Cc1nc(-c2cccc3ccccc23)oc1NCC1CCCO1 (stereo not drawn)	Shiga inhibitor 65.5, CHX counter 51.7
C/C(=N/OCC(=O)Nc1ccc(C)cc1C)c1cccs1	none
c1csc(-c2nnc(Cc3cccc4ccccc34)o2)c1	CHX counter 17
O=C(Cn1cc(C(=O)c2ccco2)c2ccccc21)NCc1ccco1	none
OC(c1ccc(Cl)cc1)c1nccc2ccccc12 (stereo not drawn)	none (no result: Shiga inhibitor)
